Bst PK mod: pyruvate kinase (B. stearothermophilus) modulation. AID 361. Potency, µM. purified pyruvate kinase, luminescence ATP production; ribose 5-phosphate activator present at AC10. 51,000 compounds, 1.2% hits; in the data active means potency below about 11 µM; inconclusive means mostly about 12 µM to 25 µM;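 the screen sought inhibitors and activators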
GBA activity: human lysosomal glucosylceramidase modulation; Potency, µM; 48,000 compounds, 1.1% hits; P04062; purified enzyme, resorufin glucoside fluorescence (screen aimed at inhibitors), 20 min; AID 360; in the data active means potency below about 15 µM; inconclusive means mostly about 16 µM to 33 µM;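 further: the screen sought inhibitors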
Target sequence (P04062 whole entry, looked up): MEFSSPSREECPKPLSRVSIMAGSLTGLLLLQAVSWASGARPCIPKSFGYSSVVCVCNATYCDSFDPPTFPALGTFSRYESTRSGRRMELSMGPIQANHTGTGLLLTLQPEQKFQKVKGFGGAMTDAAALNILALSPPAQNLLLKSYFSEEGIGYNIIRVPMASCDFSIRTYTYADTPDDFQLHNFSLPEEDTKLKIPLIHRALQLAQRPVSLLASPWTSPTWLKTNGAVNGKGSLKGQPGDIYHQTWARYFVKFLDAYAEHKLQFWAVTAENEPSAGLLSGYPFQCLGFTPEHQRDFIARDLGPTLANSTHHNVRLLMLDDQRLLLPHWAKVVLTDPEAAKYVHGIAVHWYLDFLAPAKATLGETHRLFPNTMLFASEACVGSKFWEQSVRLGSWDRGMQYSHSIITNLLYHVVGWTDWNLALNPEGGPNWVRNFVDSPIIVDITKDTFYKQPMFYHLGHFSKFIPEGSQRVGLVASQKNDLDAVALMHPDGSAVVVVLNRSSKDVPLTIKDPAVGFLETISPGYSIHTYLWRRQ
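Wild-type enzyme at 0.2 nM final in 50mM citric acid/KH2PO4, 10mM sodium taurocholate, 0.01% tween-20, pH 5.9, with resorufin beta-D-glucopyranoside at 30 uM final. Compounds titrated, 20 min at RT, red fluorescence read; AC50 from titration.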
FLuc inh: blocks Photinus pyralis firefly luciferase activity; Potency, µM (titrated, usually from 57.1 µM), most hits filed as inhibitors; purified firefly luciferase, luminescence, 8 min; AID 411; 72,000 compounds, 2.2% hits; further: nearly all actives have a fitted effect of over 40% in size
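Firefly luciferase (PKLight detection mix) with 10 uM ATP in pH 7.2 imidazole buffer (KCl, MgCl2, Tween 20, BSA). Compounds tested across a concentration series (qHTS). Luminescence read after 8 min at ambient temperature.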
ERK AVP inh: blocks ERK signaling stimulated by vasopressin | HEK293-V1b, vasopressin-stimulated pERK AlphaScreen | Potency, µM (top dose mostly 57.5 µM), usual class: inhibitors | 72,000 compounds, 0.99% hits | AID 995; further: nearly all actives have a fitted effect of over 55% in size
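V1b-HEK293 cells; cpd 30 min 37C; 25 nM vasopressin 5 min; lyse 10 min; AlphaScreen beads 5 hr RT. Normalized to DMSO basal and 25 nM vasopressin; AC50 by Hill fit.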
Hits are given with their value; - = inactive; ? = inconclusive; . = no result given; ! = a repeat was not active; [ ] = remark or other dose. Most compounds without a hit are left out; they make up all but 3.9% or so of the library. Unless noted, the call rests on the fitted dose curve; in most records, active means well fitted curve in the direction sought with a large enough effect; inconclusive means small, poorly fitted or top-dose-only effect, or another doubt; inactive means no such curve, though single readings can be large; an effect the other way counts as inactive or inconclusive.

SMILES	Bst PK mod	GBA activity	FLuc inh	ERK AVP inh
Oc1ccccc1Nc1nc(NCC2CCCO2)c2ccccc2n1 (centres undefined)	.	0.426	-	-
C=CCSc1nnc(-c2ccc(Cl)cc2Cl)o1	.	.	7.94µM	-
COc1cc(NC(=O)c2ccccc2)cc(OC)c1	-	-	-	-
CC(C)Cc1cc(C(=O)Nc2cc(Cl)ccc2Cl)no1	.	.	-	-
COCCCn1c(-c2ccco2)nc2ccccc2c1=O	.	.	-	-
O=S(=O)(Nc1nc2ccccc2nc1NCC1CCCO1)c1cccs1 (centres undefined)	-	-	-	-
O=C(c1cc(-n2cnnc2)ccc1Cl)N1CCN(c2nc(-c3ccccc3)cs2)CC1	-	-	-	25µM
COc1cc(-c2nnc(SCC(=O)c3cc(C)n(CC4CCCO4)c3C)o2)cc(OC)c1OC (centres undefined)	-	13	-	-
Cc1nc2scc(-c3cccs3)c2c(=O)o1	.	.	-	-
CCCn1c(NC(=O)c2ccc(Cl)c(S(=O)(=O)N3CCCC3)c2)nc2ccccc21	-	.	-	3.2µM
Cc1ccccc1-c1ccc2ncnc(-n3ccnc3)c2c1	.	.	-[2.29 µM]	-
O=S(=O)(c1cccc2nsnc12)N1CCCC1	.	-	-	-
COCCN1Cc2cccc(C(=O)Nc3ccc(C)c(C)c3)c2C1=O	.	-	25µM	-
Cc1c(-c2nc(N)nc(Nc3ccccc3F)n2)oc2ccccc12	.	.	13µM	-
CCC1CCc2c(sc(NC(=O)c3ccoc3C)c2C(N)=O)C1 (centres undefined)	.	-	13µM	-
Cc1csc(SCc2nnc(-c3ccccc3Br)o2)n1	.	-	20µM	-
CC(O)c1nc2ccccc2n1Cc1nnc(-c2ccc(Cl)cc2)o1 (centres undefined)	2.5	-	-	-
Cc1cccc(NC(=O)C2CCN(S(=O)(=O)c3cccc4cccnc34)CC2)n1	.	.	-	10µM
CO[C@@H]1COC(=O)[C@H](C)NC(=O)C/C=C\[C@@H](C)[C@@H](NS(=O)(=O)c2ccc(C)cc2)COC(=O)C/C=C\[C@@H]1C	.	.	-[11.4 µM]	-[11.5 µM]
O=C(NCCN1CCOCC1)c1cc2c(=O)n3ccccc3nc2n1Cc1ccccc1	-	-	-	-
O=c1cnc2cncnc2n1Cc1ccccc1	.	.	-[11.4 µM]	-
C=C1CC[C@H](O)C/C1=C/C=C1\CCC[C@]2(C)[C@H]1CC[C@H]2[C@@H](C)/C=C\[C@@H](C)C(C)C	.	.	-	-
COc1ccccc1CNC(=O)c1cc2sccc2n1C	-	-	-	-
COc1ccc2cc3cc(C(=O)NCCN4CCN(Cc5ccccc5)CC4)oc3nc2c1	?	-	-	-
Nc1ccc2oc(-c3ccccn3)nc2c1	.	-	20µM	-
SMILES	Bst PK mod	GBA activity	FLuc inh	ERK AVP inh
Cc1ccc(Nc2nc(C3CC3)cs2)cc1	.	.	7.94µM	.
Cc1ccc2cc(C#N)c(NCCNC(=O)C3CC3)nc2c1C	-	-	-	25µM
COc1ccc(OC)c(S(=O)(=O)N2CCC(C(=O)Nc3cccc(C(F)(F)F)c3)CC2)c1	-	-	-	16µM
CCN1C(=S)SC(=O)C1=C1C=C(C)N(CCOC)C(C)=C1	.	15	-	-
O=C(O)c1ccccc1/C=N\N=C1c2ccccc2-c2ccccc21	.	.	-[11.4 µM]	-[11.5 µM]
O=C(Nc1cccc(Cn2cccn2)c1)c1cc2c(s1)CCCC2	-	-	13µM	20µM
CC(C)C(=O)Nc1ccc(NC(=O)c2ccccn2)cn1	-	-	13µM	-
COc1cc(CNc2ccc3c(c2)CCC3)cc(OC)c1O	.	.	-	-
c1ccc(N2CCN(c3nc4cc5c(cc4s3)OCO5)CC2)cc1	.	-	?	-
Cc1cc(Nc2ccc(N=Nc3ccc(O)c4ncccc34)cc2)nc(C)n1	.	.	-[11.4 µM]	-[11.5 µM]
CC(=O)OC[C@@H]1O[C@H](C/C=N\O[C@@H](C)c2cn([C@H](CO)Cc3ccccc3)nn2)C=C[C@@H]1OC(C)=O	.	.	-[11.4 µM]	-[11.5 µM]
CCOC(=O)Cn1nc(-c2ccc(Cl)cc2)cc1N	5.79	-	-	?
Cn1c2ccccc2c2c(C(=O)NCC3CCCO3)cn(C3CCCC3)c(=O)c21 (centres undefined)	.	-	13µM	-
C=CCNc1nc(NCc2ccco2)nc(OCC)n1	-	-	-	25µM
Cc1cccc(-c2nnc(-c3ccc(N)cc3)o2)c1	9	-	13µM	-
Cc1cc(C)nc(NS(=O)(=O)c2ccc(NC(=O)c3ccc4c(c3)OCO4)cc2)n1	.	.	-	-
COC(=O)NC(c1cccc(F)c1)C(C(C)=O)C(=O)OC (centres undefined)	.	.	.	-[11.5 µM]
O=C1C(Cl)=C(NCCCN2CCOCC2)C(=O)N1CCc1ccccc1	-	11.3	-	-
c1nc(N2CCCC2)c2[nH]cnc2n1	-	-	-	32µM
O=C(Nc1cccnc1)c1cc(-c2ccc3c(c2)OCO3)on1	.	-	0.79µM	-
O=C(Nc1ccc(NC(=O)C2CCCCC2)cn1)c1ccco1	-	9.8	5µM	-
O=C1C(C=NCCN2CCOCC2)=C(O)c2ccccc21	.	.	13µM	-
Cc1ccc(O)c(N=Nc2ccccc2)n1	.	.	12.6µM!	?
COC(=O)N1CCC2(CCCN(c3ncccn3)C2)CC1	.	.	-[11.4 µM]	-
COc1cc(-c2nnc(SCC(=O)c3ccc(C)cc3)o2)cc(OC)c1OC	-	-	-	-
SMILES	Bst PK mod	GBA activity	FLuc inh	ERK AVP inh
COC(=O)c1ccc(NC(=O)c2sc3nc(-c4ccccc4)cn3c2C)cc1	-	?	-	-
COc1ccc2c(c1)c(C(=O)CN1CCN(C(=O)c3ccco3)CC1)c(C)n2C	-	-	-	-
CCOc1ccccc1NC(=O)CCC(=O)Nc1ccc2nc(N3CCN(C)CC3)cc(C)c2c1	-	9.6	?	-
O=C1c2ccccc2C(=O)N1Cc1nn2c(-c3ccc(Cl)cc3)nnc2s1	-	7.8	-	-
Cn1c(=N)n(CC(=O)C(C)(C)C)c2ccccc21	-	13	-	-
CCN(CC)c1ccc2cc(-c3nc4ccccc4[nH]3)c(=O)oc2c1	.	.	0.04µM	-
CC1(C)O[C@H]2[C@@H](c3[nH]nc4c(=O)[nH]c(=O)[nH]c34)OC[C@H]2O1	.	.	-[11.4 µM]	-[11.5 µM]
Cc1cccc(NC(=O)Nc2ccc(C#N)cc2)n1	.	.	-	-
CN(N=O)c1ccc(/C=C\c2ccnc3ccccc23)cc1	.	.	-[11.4 µM]	-[11.5 µM]
COCCn1c(=O)c(-c2ccccc2)nc2cnc(Nc3cccc(OC)c3)nc21	.	.	-[11.4 µM]	-
O=c1c2ccccc2nnn1CSc1nnc(-c2ccc3c(c2)OCO3)o1	-	8.8	-	-
CC(=O)Nc1ccc(S(=O)(=O)Nc2ccc(NC(=O)c3ccco3)cc2)cc1	-	11	-	-
COc1cccc(CNc2ccc(Br)cn2)c1O	-	.	5.01µM	.
CCOC(=O)c1cc(-c2ccncc2)nc2c1c(C)nn2-c1ccccn1	.	-	-	-
c1cncc(Nc2nc(-c3cccnc3)cs2)c1	.	?	-	?
COc1ncc2nc(-c3cn(C)c4ccccc34)c(=O)n(CCc3ccccc3)c2n1	.	.	-[11.4 µM]	-
Cn1cnc2c(NC3CCCC3)ncnc21	.	.	-	-
O=C(Nc1ccc2c(c1)CCC2)c1cnccn1	.	-	25µM	-
O=C(Nc1nc(-c2ccc(Cl)s2)cs1)c1cccs1	?	-	-	10µM
O=C(c1cc(-c2ccc(Cl)c(Cl)c2)on1)N1CCCC1	.	.	-	-
COc1c(-c2coc3cc4c(cc3c2=O)CC(O)C(C)(C)O4)ccc2c1C=CC(C)(C)O2 (centres undefined)	.	.	.	3.2µM
O=c1[nH]cnc2c1ncn2C1CC(O)C(CO)O1 (centres undefined)	.	.	.	-

Screens as filed in PubChem BioAssay.
